Values joined by “and” are separate entries in the source; they are usually repeats but may differ in a detail not shown here. Equal values may be shown once. Out of some 5,500 compounds screened, about 2,000 (36%) were called active. About 18% were inconclusive and are not listed. No stated cut-off is given here; in the data, active means normalized growth mostly below about 0.91 (no sharp cut-off); inconclusive means no clear call, values can overlap the other calls; inactive means mostly above about 0.92. Some of the results follow.
Assay: chemical genetic growth profiling, strain panel (AID 1159580);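 further: tested at 20 µM; growth read once vehicle control cultures reached saturation at 30 °C; 1 = growth at the plate median or of vehicle wells; lower values mean less growth of the strain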
Conditions: S. cerevisiae deletion strains, growth OD

Measured: normalized growth

COc1cc([C@@H]2c3cc4c(cc3[C@H](O)[C@H]3COC(=O)[C@H]23)OCO4)cc(OC)c1OC
inactive: locus YAL013W, strain DEP1, hits give low values 1.01 | locus YAL021C, strain ccr4, hits give low values 1 | locus YAL026C, strain drs2, hits give low values 1.03 | locus YAL030W, strain snc1, hits give low values 1.01 | locus YBL061C, strain skt5, hits give low values 1.01 | locus YBR009C, strain hhf1, hits give low values 1.04 | locus YBR021W, strain FUR4, hits give low values 1.01 | locus YBR023C, strain chs3, hits give low values 1.01 | locus YBR171W, strain sec66, hits give low values 1.01 | locus YBR229C, strain ROT2, hits give low values 1.01 | locus YBR231C, strain swc5, hits give low values 1.01 | locus YBR279W, strain paf1, hits give low values 1.02 | locus YCL011C, strain gbp2, hits give low values 1.01 | locus YCL016C, strain dcc1, hits give low values 0.996 | locus YCL029C, strain bik1, hits give low values 1.03 | locus YCL061C, strain MRC1, hits give low values 1.02 | locus YCL069W, strain vba3, hits give low values 1.01 | locus YCR088W, strain abp1, hits give low values 1.01 | locus YDL005C, strain med2, hits give low values 1.01 | locus YDL035C, strain GPR1, hits give low values 1.01 | locus YDL040C, strain nat1, hits give low values 1 | locus YDL074C, strain BRE1, hits give low values 1.05 | locus YDL101C, strain DUN1, hits give low values 1.02 | locus YDL134C, strain PPH21, hits give low values 1.02 | locus YDL185W, strain tfp1, hits give low values 1.01 | locus YDL192W, strain arf1, hits give low values 1.01 | locus YDR001C, strain nth1, hits give low values 1 | locus YDR069C, strain doa4, hits give low values 1 | locus YDR101C, strain arx1, hits give low values 1.01 | locus YDR137W, strain rgp1, hits give low values 1.03 | locus YDR150W, strain NUM1, hits give low values 1.01 | locus YDR159W, strain sac3, hits give low values 0.987 | locus YDR162C, strain NBP2, hits give low values 1.01 | locus YDR195W, strain ref2 0.971 | locus YDR297W, strain sur2, hits give low values 1.01 | locus YDR318W, strain mcm21, hits give low values 1.03 | locus YDR334W, strain swr1, hits give low values 1.02 | locus YDR335W, strain msn5, hits give low values 1.01 | locus YDR388W, hits give low values 1.01 | locus YDR392W, strain spt3, hits give low values 0.926 | locus YDR502C, strain sam2, hits give low values 1 | locus YEL003W, strain gim4, hits give low values 1.01 | locus YEL037C, strain rad23, hits give low values 1.02 | locus YEL061C, strain CIN8 (second series), hits give low values 1.01 | locus YEL061C, strain CIN8, hits give low values 1 | locus YER015W, strain faa2, hits give low values 1.02 | locus YER016W, strain bim1, hits give low values 1 | locus YER110C, hits give low values 1.01 | locus YER111C, strain swi4, hits give low values 1.01 | locus YER155C, strain BEM2 (second series), hits give low values 0.998 | locus YER155C, strain BEM2, hits give low values 1.01 | locus YER167W, strain BCK2, hits give low values 1.01 | locus YFR010W, strain ubp6, hits give low values 1.02 | locus YGL078C, strain dbp3, hits give low values 1 | locus YGL086W, strain mad1, hits give low values 1 | locus YGL167C, strain pmr1, hits give low values 1.01 | locus YGL173C, strain kem1, hits give low values 1.04 | locus YGL227W, strain vid30, hits give low values 1.01 | locus YGL240W, strain doc1, hits give low values 1 | locus YGL248W, strain PDE1, hits give low values 1.01 | locus YGL253W, strain hxk2, hits give low values 0.982 | locus YGR078C, strain PAC10, hits give low values 1.03 | locus YGR135W, strain pre9, hits give low values 1.01 | locus YGR229C, strain SMI1, hits give low values 1.03 | locus YGR252W, strain gcn5, hits give low values 0.988 | locus YHR013C, strain ard1, hits give low values 1 | locus YHR027C, strain rpn1, hits give low values 1.01 | locus YHR030C, strain SLT2, hits give low values 1.01 and 0.951 | locus YHR079C, strain IRE1 (second series), hits give low values 1.02 | locus YHR079C, strain IRE1, hits give low values 0.952 | locus YHR094C, strain hxt1, hits give low values 1.01 | locus YHR129C, strain ARP1, hits give low values 1.01 | locus YHR142W, strain chs7, hits give low values 0.992 | locus YHR200W, strain rpn10, hits give low values 1.01 | locus YIL066C, strain RNR3, hits give low values 1.02 | locus YIL073C, strain SPO22, hits give low values 1.02 | locus YIL125W, strain kgd1, hits give low values 1.01 | locus YIR030C, strain dcg1, hits give low values 1.01 | locus YJL092W, strain hpr5, hits give low values 1.02 | locus YJL095W, strain BCK1 (second series), hits give low values 1.01 | locus YJL095W, strain BCK1, hits give low values 1.04 and 0.961 | locus YJL115W, strain asf1, hits give low values 1.01 | locus YJL129C, strain trk1, hits give low values 1.02 | locus YJL134W, strain LCB3, hits give low values 1.01 | locus YJL154C, strain vps35, hits give low values 0.999 | locus YJL164C, strain tpk1, hits give low values 1.02 | locus YJL166W, strain qcr8, hits give low values 1 | locus YJL168C, strain set2, hits give low values 1.01 | locus YJL187C, strain SWE1 (second series), hits give low values 1.04 | locus YJL187C, strain SWE1, hits give low values 1.02 | locus YJR043C, strain POL32, hits give low values 1.04 | locus YJR066W, strain TOR1, hits give low values 0.927
